# Laboratory results taken from PubChem BioAssay AID1492 (National Center for Advancing Translational Sciences (NCATS), 2009).
# Inconclusive results are not listed. A number with no mark means an inactive call. The source made the active and inactive calls. Calls come from the whole dose curve; as a rule, active = well fitted inhibition curve with a large enough effect; inconclusive = small, poorly fitted or top-dose-only effect; inactive = flat fitted curve, though single readings scatter.
# Target: Muscarinic acetylcholine receptor M1 (Rattus norvegicus) (UniProt P08482)
# Test: Counterscreen Concentration-Response Assay for Antagonists of the Neuropeptide S Receptor: Muscarinic Receptor Calcium Signal Transduction.
# Conditions: CHO-M1 cells, carbachol-induced calcium fluorescence, FDSS; series mostly up to 20.2 µM; activity, negative = inhibition: at the top concentration
# Source text: NIH Chemical Genomics Center [NCGC] NIH Molecular Libraries Probe Production centers Network [MLPCN] MLPCN Grant: X01-DA026210-01 Assay Submitter (PI): Heilig, Markus Alexander NCGC Assay Overview: Neuropeptide S receptor (NPSR), previously known as GPR154, is a recently de-orphanized G protein coupled receptor. Its endogenous ligand is the 20 amino acids peptide Neuropeptide S (NPS). […] NPS and its receptor are found in various tissues. Specifically they are highly expressed in brain areas that have been implicated in modulation of arousal, stress and anxiety. Central administration of NPS in mice produces an unusual profile of activity by inducing wakefulness and arousal, while at the same time suppressing anxiety. Therefore, NPSR may represent a novel drug target for the treatment of sleep and anxiety disorders. To identify NPSR antagonists, we developed a cell-based assay with transfected NPS receptor. NPS can stimulate the production of cAMP as well as release intracellular calcium in Chinese hamster ovary cells stably expressing NPS receptor. This change in intracellular calcium can be detected using a calcium indicator dye on a calcium imaging plate reader system (FDSS). To validate the specific action of compounds on the NPS receptor, a counterscreen was developed that tests compounds' antagonism of M1 muscarinic receptor stimulation by carbachol. The protein, gene and taxonomy linked to this assay refer to Rattus norvegicus, but Chinese Hamster ovary cells were actually used.
# NCGC Assay Protocol Summary: A Chinese hamster ovary (CHO) cell line stably expressing muscarinic acetylcholine M1 receptor (CHO-M1) was obtained from ATCC and maintained in F-12 Kaighn's media (Invitrogen, Carlsbad, CA, 21127) supplemented with 10 % FBS, 100 units/ml penicillin, 100 ug/ml streptomycin and 250 ug/ml geneticin at 37C, 5% CO2 in a humidified atmosphere. Before the assay, aliquots of cells were frozen and stored at -135C. The assay was performed on a FDSS-7000 kinetic plate reader in 1536-well format. The maximums of kinetic fluorescence responses were converted into text files using the instrument's software data export utility. […] AC50 values were determined from concentration-response data modeled with the standard Hill equation. CHO-M1 1536-well FDSS assay protocol: (1) Frozen CHO-M1 cells were thaw, washed once with fresh media and resuspended in F-12 Kaighn's media supplemented with 10 % FBS, 100 units/ml penicillin and 100 ug/ml streptomycin. Cells were plated at 3 ul/well (1200 cells) to black, clear-bottom, tissue-culture treated 1536-well plates, and then cultured at 37C, 5 % CO2 for 16 to 30 hours. (2) Add 3 ul of calcium dye (from High Performance PBX Calcium Assay Kit, BD Biosciences). The calcium dye was prepared according to the manufactory's instruction. (3) Incubation at 37C, 5 % CO2 for 60 min. (4) Add 23 nl/well of compound in DMSO solution. The final titration for each compound was between 0.6 nM and 46 uM. (5) Load plates to FDSS-7000. The following steps were performed on FDSS-7000. (6) Record fluorescent background (Ex 480 nm, Em 520-560 nm) for 10 s. (7) Add 2 ul of stimulation reagent (1X HBSS buffer, 0.1% BSA, 60 nM carbachol). Record antagonist response (Ex 480 nm, Em 520-560 nm) for 180 s. Keywords: MLSMR, MLPCN, NIH Roadmap, qHTS, NCGC, NPS, Neuropeptide S Antagonists
Compound,"activity, negative = inhibition",Potency
CC1CCN(S(=O)(=O)c2ccc(C(=O)Nc3sccc3C(N)=O)cc2)CC1,-2.17%,
C#CC(=O)N(c1cccc(OC)c1)C(C(=O)NC1CCCC1)c1cccs1 (stereo not given),-9.03%,
COCCCn1c(SCc2cc(=O)[nH]c3ccccc23)nnc1-c1ccco1,-8.77%,
c1ccc(N2CCN(Cc3ccnc4ccccc34)CC2)cc1,12.5%,
Cc1ccc(-c2nnn(CC(=O)Nc3ccccc3-c3ccccc3)n2)c(-n2cnnn2)c1,6.88%,
CN(C)c1ccc(N=Cc2ccco2)cc1,3.92%,
O=C(COC(=O)c1ccccc1C(=O)c1ccc(Cl)c([N+](=O)[O-])c1)NC1CCCCCC1,,4.47 µM (active)
C=CCNC(=O)/C(C#N)=C/c1cn(-c2ccccc2)nc1-c1ccc(OC)c([N+](=O)[O-])c1,-10.9%,
C(=C\c1ccccc1)/C=N/N1CCN(c2ccccn2)CC1,8.26%,
Nc1ccc(-c2nc3c(Cl)cc(N)cc3[nH]2)cc1,-5.43%,
COc1ccc(C2c3c(ncn(CCN4CCOCC4)c3=N)Oc3ccc4ccccc4c32)cc1OC (stereo not given),17.8%,
Cc1ccc(Cn2cc(SCC(=O)Nc3nccs3)c3ccccc32)cc1,-0.635%,
O=[N+]([O-])c1cc2c(cc1/C=N/n1c(-c3ccccc3)n[nH]c1=S)OCO2,-9.38%,
CCC(C)n1c(=O)c(C(=O)Nc2ccccc2S(N)(=O)=O)c(O)c2ccccc21 (stereo not given),-8.1%,
CCOc1ccc(N2C(=O)CC(NCCc3ccncc3)C2=O)cc1 (stereo not given),9.94%,
COc1ccc(N(CC(=O)Nc2cccc(SC)c2)S(C)(=O)=O)cc1Cl,7.48%,
COc1ccccc1-c1nnc(SC2CCc3ccccc3NC2=O)s1 (stereo not given),-0.169%,
N#CC(C#N)=c1ccc2c(c1)NC1(CCCCC1)N=2,-17.5%,
COc1ccc(NC(=O)/C(Cl)=C(/Cl)S(=O)Cc2ccc(C)cc2)cn1 (stereo not given),,10 µM (active)
O=C(CSc1n[nH]c(-c2cccnc2)n1)Nc1ccnc2ccccc12,3%,

Compound,"activity, negative = inhibition",Potency
O=C(CSC1=NCCS1)Nc1ccnc2ccccc12,7.63%,
Cc1cccc(-c2nnc(SCc3cc(=O)[nH]c4ccccc34)n2C)c1,3.42%,
O=C(O)c1cccc(Nc2ncnc3ccccc23)c1,-12.1%,
CCC(C)(C)NC(=O)Cc1ccc(C)cc1,4.41%,
Cn1c(C(=O)NCCN2CCc3ccccc3C2)cc2c(=O)[nH]c3ccccc3c21,4.13%,
N#Cc1cnn(-c2ncnc3sc4c(c23)CCCC4)c1N,9.92%,
OC(C#Cc1ccccn1)c1cccs1 (stereo not given),-17%,
CC1CCCc2sc3nc(N4CCN(CCO)CC4)n4ncnc4c3c21 (stereo not given),17.7%,
O=C(/C(=C/c1ccc(Cl)cc1)c1nc2ccccc2[nH]1)c1cccs1,,7.94 µM (active)
c1ccc(-c2ccc(-c3nc(-c4cccnc4)no3)cc2)cc1,12.7%,
O=C(O)CCCCCNc1nc(=S)[nH]c2ccccc12,-7.08%,
O=C(O)C1CCN(c2nc(-c3ccccc3)nc3c2oc2ccccc23)CC1,-11.1%,
COc1ccc(/C=C2\CCCC3C2=NN(C(=O)c2ccco2)C3c2ccc(OC)c(OC)c2)cc1OC (stereo not given),12.2%,
CN(Cc1cc(=O)[nH]c2ccccc12)C(=O)c1ccccc1,-5.45%,
CCc1ccc2oc(-c3cc(N)cc(C)c3O)nc2c1,17.3%,
CCN(CC)S(=O)(=O)c1ccc2c(c1)nc(SC(C)C(N)=O)n2-c1ccc(OC)cc1 (stereo not given),-10.2%,
CCC(Sc1ccc2nnc(-c3cccnc3)n2n1)C(=O)O (stereo not given),-10.5%,
CC(=O)c1cc(NC(=O)c2ccccc2)c(=O)oc1/C=C/N(C)C,-17.1%,
Cc1cc(OCC(=O)c2ccc(Br)cc2)ccc1N1C(=O)CCC1=O,-0.282%,
CC1CCCCN1S(=O)(=O)c1ccc(C(=O)Nc2sccc2C(N)=O)cc1 (stereo not given),-6.92%,
